LAP4 TOR yeast: yeast TOR pathway LAP4-GFP modulation | GFP response vs DMSO, % at 10 µM | AID 2023 | 0.34% of 320,000 active | S. cerevisiae LAP4-GFP multiplex, flow cytometry GFP, 3 h; median GFP as percent of DMSO wells;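 active means GFP response vs DMSO above a set limit, about the screen mean plus 3 SD, cut at about 150% in these data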
RPL19A-GFP yeast: alters RPL19A-GFP fluorescence in TOR pathway yeast screen; S. cerevisiae RPL19A-GFP strain, flow cytometry, 3 h; hits give low values; percent response vs DMSO, % at 10 µM; 0.3% of 330,000 active; AID 2025;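 active means percent response vs DMSO below 50%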;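 further: median channel GFP fluorescence of the barcoded RPL19A-GFP strain; lower means less RPL19A-GFP as with rapamycin TOR inhibition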
CIT2-GFP yeast: alters CIT2-GFP fluorescence in TOR pathway yeast screen. GFP response vs DMSO, % at 10 µM. S. cerevisiae CIT2-GFP strain, flow cytometry, 3 h; 100 means same as DMSO wells. 0.065% of 320,000 active;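 active means GFP response relative to DMSO above a set limit, near the screen mean plus 3 SD, cut at about 150% in these data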;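 further: ratio of well median GFP fluorescence to mean of DMSO wells on the plate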
MEP2 TOR yeast: yeast TOR pathway MEP2-GFP modulation; S. cerevisiae MEP2-GFP strain, flow cytometry GFP, 3 h; 100% = DMSO control level; AID 2016; GFP response vs DMSO, % at 10 µM; 0.51% of 330,000 active;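 active means GFP response versus DMSO above a set limit, roughly screen mean plus 3 SD, cut at about 180% in these data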;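 further: median GFP fluorescence of the barcode-gated MEP2-GFP cells per well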
AGP1 TOR yeast: alters AGP1-GFP fluorescence in TOR pathway yeast screen. AID 2066. 0.02% of 320,000 active. GFP response vs DMSO, % at 10 µM. S. cerevisiae AGP1-GFP multiplex flow cytometry, 3 h; GFP as percent of DMSO wells;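 active means GFP response relative to DMSO above a set limit, near screen average plus 3 SD, cut at about 150% in these data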;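 further: median GFP channel fluorescence of the gated AGP1 strain per well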
LAP4-GFP pick2: second confirmation of modulators of TOR reporter LAP4-GFP in yeast; shares compounds with LAP4 TOR yeast; S. cerevisiae LAP4-GFP strain, flow cytometry GFP, 3 h; GFP response vs DMSO, % at 10 µM; 20% of 590 active; AID 2621;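 active means GFP signal as percent of the solvent control above about 150%, meaning raised reporter expression, limit read from the data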
MEP2 cherry2: second confirmation of modulators of TOR reporter MEP2-GFP in yeast. shares compounds with LAP4 TOR yeast. S. cerevisiae MEP2-GFP strain, flow cytometry GFP, 3 h. GFP response vs DMSO, % at 10 µM. 10% of 590 active;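 active means GFP signal above 150% of the solvent control wells, that is a rise of more than half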;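 further: median channel GFP fluorescence of all gated yeast cells per well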
RPL19A-GFP pick2: yeast RPL19A-GFP TOR reporter modulation, second cherry pick; GFP response vs DMSO, % at 10 µM; shares compounds with LAP4 TOR yeast; S. cerevisiae RPL19A-GFP strain, flow cytometry GFP, 3 h; hits give low values; 100% means same as DMSO wells; 3% of 590 active; AID 2623;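 active means under 65% GFP response relative to DMSO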;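 further: median GFP channel fluorescence per well over the all cells gate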
CIT2 GFP CP2: yeast CIT2-GFP TOR reporter modulation, second cherry pick; S. cerevisiae CIT2-GFP strain, flow cytometry GFP, 3 h; DMSO control wells read 100%; 8% of 590 active; AID 2624; shares compounds with LAP4 TOR yeast; GFP response vs DMSO, % at 10 µM;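 active means GFP response vs DMSO above about 150%, limit read from the data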;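 further: median green fluorescence per well over all gated yeast cells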
AGP1-GFP pick2: reconfirmed modulator of AGP1-GFP TOR reporter in yeast. shares compounds with LAP4 TOR yeast. 590 tested, under 10 active. S. cerevisiae AGP1-GFP strain, flow cytometry GFP, 3 h. percent response vs DMSO, % at 10 µM;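 active means over 150 percent of DMSO response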;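 further: median GFP channel fluorescence over all cells without mother daughter split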
Yeast autofluor: yeast s288c autofluorescence artifact, counter-screen | shares compounds with LAP4 TOR yeast | S. cerevisiae s288c, 520 nm autofluorescence, flow cytometry, 3 h; hits give high values; zero means same as solvent-only cells | fluorescence change (kMESF span) at 33 µM | 610 tested, under 10 active | AID 2757;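 active means fluorescence span over the dose series, or activity score, above about 33, limit read from the data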
s288c autofl DR: TOR screen hit shows autofluorescence in yeast s288c; shares compounds with LAP4 TOR yeast; S. cerevisiae s288c parental, compound autofluorescence, flow cytometry, 3 h; fluorescence change (span) at 33 µM; 110 tested, under 10 active; AID 488829;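 active means fluorescence change span, or the activity score built from it, above 25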
TORC1 bypass: wildtype yeast growth loss with TORC1 bypass cells unaffected; growth rating (0-3) at 30 µM; 120 tested, under 10 active; shares compounds with LAP4 TOR yeast; S. cerevisiae BY4741 spot growth rating, 48-72 h; hits give low values; AID 504456;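 active means growth rating at most 1 for wild type yeast while the TORC1 bypass strain still grows fully, rated 3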
Large screens that a line does not name were inactive (follow-up assays come after a bar, where shown); [ ] = dose if it differs, or a comment. A selection: hits, their analogues and other compounds. The true share with any hit is near 0.92%.

O=c1oc2cc(O)c(Cl)cc2c2ccccc12	none
Cc1ccc(Cn2ncc(Cl)c(Cl)c2=O)cc1	none
CCOC(=O)c1ccc(Nc2ncnc3c2cnn3C)cc1	none
Cc1sc(/C=C2\C(=O)ON=C2c2ccccc2)cc1Br	none | LAP4-GFP pick2 inactive | MEP2 cherry2 inactive | RPL19A-GFP pick2 inactive | CIT2 GFP CP2 inactive | AGP1-GFP pick2 inactive | Yeast autofluor inactive
O=C1N=c2ccccc2=C1c1c(O)n(-c2cccc(F)c2)[nH]c1=O	LAP4 TOR yeast 200 | LAP4-GFP pick2 inactive | MEP2 cherry2 inactive | RPL19A-GFP pick2 inactive | CIT2 GFP CP2 inactive | AGP1-GFP pick2 inactive
C=CCOc1ccc(C(=O)/C=C2/C(=O)Nc3ccccc32)cc1	none | Yeast autofluor inactive
Cc1nc(N2CCCCC2)c2c(C)c(C(=O)Nc3ccc4c(c3)OCCO4)sc2n1	none
O=c1c(-c2ccc(Cl)cc2)[n+]([O-])c2ccccc2n1O	LAP4 TOR yeast 165 | Yeast autofluor inactive
CCCCc1ccc(/C=C2/C(=O)ON=C2c2ccccc2)s1	none | LAP4-GFP pick2 inactive | MEP2 cherry2 inactive | RPL19A-GFP pick2 inactive | CIT2 GFP CP2 inactive | AGP1-GFP pick2 inactive | Yeast autofluor inactive
CC(C)Cn1c(N)c(C(=O)COC(=O)c2c(O)c(Cl)cc(Cl)c2Cl)c(=O)n(C)c1=O	LAP4 TOR yeast active, CIT2-GFP yeast active, MEP2 TOR yeast active, AGP1 TOR yeast 320 | LAP4-GFP pick2 inactive | MEP2 cherry2 inactive | RPL19A-GFP pick2 inactive | CIT2 GFP CP2 inactive | AGP1-GFP pick2 inactive
Cc1cc(-c2cc(C(=O)Nc3ccccc3)on2)nc(NC2CCCC2)n1	none | LAP4-GFP pick2 inactive | MEP2 cherry2 inactive | RPL19A-GFP pick2 inactive | CIT2 GFP CP2 inactive | AGP1-GFP pick2 inactive
O=C(O)C(Cc1c[nH]c2ccccc12)N1C(=O)C2C3c4ccccc4C(c4ccccc43)[C@@H]2C1=O (stereo partly specified)	none
CCN1CCN(Cc2c(O)ccc3c2O/C(=C\C=C\c2ccccc2)C3=O)CC1	LAP4 TOR yeast 153 | LAP4-GFP pick2 inactive | MEP2 cherry2 inactive | RPL19A-GFP pick2 inactive | CIT2 GFP CP2 inactive | AGP1-GFP pick2 inactive
O=C(O)CSc1nnc(-c2ccc(Cl)cc2Cl)n1-c1ccccc1	none
O=C(CNS(=O)(=O)c1c(F)cccc1F)NC1CCCc2ccccc21 (stereo unspecified)	none
COc1ccc(S(=O)(=O)Nc2ccc(-c3ccc4nncn4n3)cc2)c(OC)c1	none
CCOc1ccccc1OCCCC(=O)NNC(=O)c1nn(C)c(=O)c2ccccc12	none
O=C(CS(=O)c1ccccc1[N+](=O)[O-])Oc1ccc(Br)cc1 (stereo unspecified)	LAP4 TOR yeast 170 | Yeast autofluor inactive
CNc1nc(N)c([N+](=O)[O-])c(Nc2cccc(F)c2)n1	CIT2-GFP yeast 274[may fluoresce green], MEP2 TOR yeast 338[may fluoresce green] | LAP4-GFP pick2 inactive | MEP2 cherry2 active | RPL19A-GFP pick2 inactive | CIT2 GFP CP2 350 | AGP1-GFP pick2 159 | Yeast autofluor inactive | s288c autofl DR inactive | TORC1 bypass 1
CNc1nc(N)c([N+](=O)[O-])c(Nc2ccccc2OC)n1	none | s288c autofl DR inactive | TORC1 bypass inactive
Cn1ncc2c(O/N=C(\N)c3ccc(C(C)(C)C)cc3)ncnc21	LAP4 TOR yeast 188 | Yeast autofluor inactive
COc1cc(/C=C2\C(=O)ON=C2c2ccccc2)cc(Cl)c1O	none
CCOC(=O)C1=C(COC(=O)CNC(=O)c2ccc(C)cc2)NC(=O)NC1C (stereo unspecified)	none | LAP4-GFP pick2 inactive | MEP2 cherry2 inactive | RPL19A-GFP pick2 inactive | CIT2 GFP CP2 inactive | AGP1-GFP pick2 inactive
O=[N+]([O-])c1c(NC2CCCCC2)nc(NCc2ccccc2)nc1N1CCOCC1	none (no result: LAP4 TOR yeast, RPL19A-GFP yeast, CIT2-GFP yeast, MEP2 TOR yeast, AGP1 TOR yeast) | TORC1 bypass inactive
O=c1c2c([N+](=O)[O-])cc([N+](=O)[O-])cc2sn1Cc1ccccc1	none
Cc1nn(-c2ccccc2)c(Cl)c1C(=O)OCC(=O)NCCc1ccccc1	none
Cc1cccc(C)c1NC(=O)CN(C)C(=O)COc1cccc2c1OC(C)(C)C2	none
Cc1ccccc1OCCOC(=O)c1ccc(S(=O)(=O)N2CCCC2)cc1	CIT2-GFP yeast 158 | LAP4-GFP pick2 inactive | MEP2 cherry2 inactive | RPL19A-GFP pick2 inactive | CIT2 GFP CP2 inactive | AGP1-GFP pick2 inactive | Yeast autofluor inactive
O=C(COC(=O)c1ccc(Cl)c(S(=O)(=O)NCc2ccccc2)c1)NCC1CCCO1 (stereo unspecified)	none
CC1=NNC(=O)/C1=C\c1cn(-c2ccccc2)nc1-c1ccccc1	LAP4 TOR yeast 198 (no result: CIT2-GFP yeast) | Yeast autofluor inactive
Cc1cccc(C(=O)NNC(=S)NC(=O)c2ccccc2)c1	LAP4 TOR yeast 155 | Yeast autofluor inactive
Cc1cc(O)c(C(=O)/C=C/c2ccc(Cl)cc2)c(=O)o1	LAP4 TOR yeast 161 | Yeast autofluor inactive
Cc1cc(C)c(S(=O)(=O)ON2C(=O)c3ccccc3C2=O)cc1C	LAP4 TOR yeast 171 | Yeast autofluor inactive
CC(C)C(=O)NC(c1cccs1)c1cc([N+](=O)[O-])c2cccnc2c1O (stereo unspecified)	LAP4 TOR yeast 153 | Yeast autofluor inactive
c1ccc(-c2cccc(-c3ccccn3)n2)nc1	LAP4 TOR yeast 319 | Yeast autofluor inactive | s288c autofl DR inactive | TORC1 bypass inactive

Source: PubChem (NMMLSC)
